From the supplement of paper PMC10849652
About 8,800 targets were measured; listed, in parts, are those with a hit and a random draw of the rest. About 0.5% of all pairs of compound and target were hits. A number with no mark means an inactive call.

Assays:
Test in all cases: log2 fold change, soluble protein after heating vs DMSO (PISA); higher = thermal stabilisation; K562 lysate, 10 uM; active = over 0.2 and 3.5 SD of the protein, either way, in both replicates (recomputed)
[1] = compound: CS(=O)(=O)CCNCc1ccc(-c2ccc3ncnc(Nc4ccc(OCc5cccc(F)c5)c(Cl)c4)c3c2)o1 [lapatinib]
Procedure, shortened: (§1)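 Soluble protein was defined as the supernatant remaining after 21,000xg for 90 min, following pooling of heated aliquots and adjustment to 0.5% NP-40 at 4°C. Before that, crude K562 extract at 1 mg/mL protein in PBS pH 7.4 with 1 mM MgCl2 was treated with 10 μM compound for 30 min and heated for 3 min across 48°C-58°C. Quantification used TMTpro 16plex LC-MS/MS with channel sums equalised, and values are log-two fold changes in thermal stability relative to solvent controls from duplicates.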

[2] = compound: CS(=O)(=O)N1CCN(Cc2cc3nc(-c4cccc5[nH]ncc45)nc(N4CCOCC4)c3s2)CC1 [pictilisib]
Procedure, shortened: as §1

[3] = compound: C[C@@H](Oc1cc(-c2cnn(C3CCNCC3)c2)cnc1N)c1c(Cl)ccc(F)c1Cl [crizotinib]
Procedure, shortened: as §1

[4] = compound: C[C@H](C1=CC=C(C=C1)C(=O)NC2=C3C=CNC3=NC=C2)N
Procedure, shortened: as §1

[5] = compound: C[C@H](Nc1ncnc2nc[nH]c12)c1cc2cccc(Cl)c2c(=O)n1-c1ccccc1 [duvelisib]
Procedure, shortened: as §1

[6] = compound: Cc1cc(Nc2cc(CN3CCOCC3)c3nc(C)c(Cc4ccc(Cl)cc4F)n3n2)n[nH]1 [gandotinib]
Procedure, shortened: as §1

[7] = compound: Cc1cc(Nc2cc(N3CCN(C)CC3)nc(Sc3ccc(NC(=O)C4CC4)cc3)n2)n[nH]1 [tozasertib]
Procedure, shortened: as §1

[8] = compound: Cc1ccc(-n2nc(C(C)(C)C)cc2NC(=O)Nc2ccc(OCCN3CCOCC3)c3ccccc23)cc1 [doramapimod]
Procedure, shortened: as §1

[9] = compound: Cc1ccc(NC(=O)c2ccc(CN3CC[C@H](N(C)C)C3)c(C(F)(F)F)c2)cc1Nc1nccc(-c2cncnc2)n1 [bafetinib]
Procedure, shortened: as §1

[10] = compound: Cc1cccc(CC(=O)N2CCc3c2ccc(-c2cn(C)c4ncnc(N)c24)c3F)n1
Procedure, shortened: as §1

[11] = compound: Cc1cn(-c2cc(NC(=O)c3ccc(C)c(Nc4nccc(-c5cccnc5)n4)c3)cc(C(F)(F)F)c2)cn1 [nilotinib]
Procedure, shortened: as §1

[12] = compound: Cc1nc(Nc2n[nH]c3c2CN(C(=O)N[C@H](CN(C)C)c2ccccc2)C3(C)C)c2sccc2n1
Procedure, shortened: as §1

[13] = compound: Cc1nc(Nc2ncc(C(=O)Nc3c(C)cccc3Cl)s2)cc(N2CCN(CCO)CC2)n1 [dasatinib]
Procedure, shortened: as §1

[14] = compound: Cc1ncc(-c2ccnc(Nc3ccc(S(C)(=O)=O)cc3)n2)n1C(C)C
Procedure, shortened: as §1

[15] = compound: Cn1cc(-c2ccc3c(c2)CCN3C(=O)Cc2cccc(C(F)(F)F)c2)c2c(N)ncnc21
Procedure, shortened: as §1

[16] = compound: Cn1cc(CNCC2CCN(c3ncc(C(=O)NO)cn3)CC2)c2ccccc21 [quisinostat]
Procedure, shortened: as §1

[17] = compound: Cn1cncc1[C@@](N)(c1ccc(Cl)cc1)c1ccc2c(c1)c(-c1cccc(Cl)c1)cc(=O)n2C [tipifarnib]
Procedure, shortened: as §1

[18] = compound: NC(=O)Nc1cc(-c2cccc(F)c2)sc1C(=O)N[C@H]1CCCNC1
Procedure, shortened: as §1

[19] = compound: NC(=O)c1cnc(N[C@@H]2CCCC[C@@H]2N)nc1Nc1cccc(-n2nccn2)c1
Procedure, shortened: as §1

[20] = compound: NC1(c2ccc(-c3nc4ccn5c(=O)[nH]nc5c4cc3-c3ccccc3)cc2)CCC1
Procedure, shortened: as §1

Sequence of UniProt Q7Z4V5 (Q7Z4V5 whole entry, looked up): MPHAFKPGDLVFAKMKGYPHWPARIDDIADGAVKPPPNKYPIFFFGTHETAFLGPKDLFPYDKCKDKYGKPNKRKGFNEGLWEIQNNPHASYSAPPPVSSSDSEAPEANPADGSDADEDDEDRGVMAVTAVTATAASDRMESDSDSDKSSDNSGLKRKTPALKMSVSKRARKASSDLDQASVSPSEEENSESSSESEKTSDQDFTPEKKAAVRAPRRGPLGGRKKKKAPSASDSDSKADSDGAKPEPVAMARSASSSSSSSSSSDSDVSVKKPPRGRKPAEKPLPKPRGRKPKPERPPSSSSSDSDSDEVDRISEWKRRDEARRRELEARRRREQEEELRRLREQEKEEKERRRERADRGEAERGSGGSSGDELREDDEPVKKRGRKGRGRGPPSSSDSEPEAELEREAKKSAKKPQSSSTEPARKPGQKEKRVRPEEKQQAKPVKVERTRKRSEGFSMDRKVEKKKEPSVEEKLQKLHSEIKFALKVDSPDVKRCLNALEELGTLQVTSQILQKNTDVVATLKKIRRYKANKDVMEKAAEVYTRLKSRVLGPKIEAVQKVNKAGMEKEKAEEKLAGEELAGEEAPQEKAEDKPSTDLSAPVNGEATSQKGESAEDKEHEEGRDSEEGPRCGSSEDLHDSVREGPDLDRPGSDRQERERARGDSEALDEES
Sequence of UniProt Q15046 (Q15046 whole entry, looked up): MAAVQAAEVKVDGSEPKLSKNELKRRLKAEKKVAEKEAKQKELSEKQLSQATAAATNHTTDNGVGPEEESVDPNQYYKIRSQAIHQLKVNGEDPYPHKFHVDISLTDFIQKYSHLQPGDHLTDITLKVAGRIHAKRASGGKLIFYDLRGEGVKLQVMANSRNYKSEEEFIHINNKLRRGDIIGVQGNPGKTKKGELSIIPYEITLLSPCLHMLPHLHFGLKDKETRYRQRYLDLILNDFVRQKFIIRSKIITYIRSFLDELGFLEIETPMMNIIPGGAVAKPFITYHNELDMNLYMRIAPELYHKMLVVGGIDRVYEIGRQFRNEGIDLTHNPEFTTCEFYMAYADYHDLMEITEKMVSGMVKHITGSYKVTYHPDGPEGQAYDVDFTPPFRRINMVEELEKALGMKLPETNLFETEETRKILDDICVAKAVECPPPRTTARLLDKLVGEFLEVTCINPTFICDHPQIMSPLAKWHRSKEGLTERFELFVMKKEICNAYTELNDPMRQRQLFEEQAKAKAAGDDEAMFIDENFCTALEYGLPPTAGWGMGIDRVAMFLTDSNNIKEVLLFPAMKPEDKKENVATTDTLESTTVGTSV
Sequence of UniProt Q9NVR2 (Q9NVR2 whole entry, looked up): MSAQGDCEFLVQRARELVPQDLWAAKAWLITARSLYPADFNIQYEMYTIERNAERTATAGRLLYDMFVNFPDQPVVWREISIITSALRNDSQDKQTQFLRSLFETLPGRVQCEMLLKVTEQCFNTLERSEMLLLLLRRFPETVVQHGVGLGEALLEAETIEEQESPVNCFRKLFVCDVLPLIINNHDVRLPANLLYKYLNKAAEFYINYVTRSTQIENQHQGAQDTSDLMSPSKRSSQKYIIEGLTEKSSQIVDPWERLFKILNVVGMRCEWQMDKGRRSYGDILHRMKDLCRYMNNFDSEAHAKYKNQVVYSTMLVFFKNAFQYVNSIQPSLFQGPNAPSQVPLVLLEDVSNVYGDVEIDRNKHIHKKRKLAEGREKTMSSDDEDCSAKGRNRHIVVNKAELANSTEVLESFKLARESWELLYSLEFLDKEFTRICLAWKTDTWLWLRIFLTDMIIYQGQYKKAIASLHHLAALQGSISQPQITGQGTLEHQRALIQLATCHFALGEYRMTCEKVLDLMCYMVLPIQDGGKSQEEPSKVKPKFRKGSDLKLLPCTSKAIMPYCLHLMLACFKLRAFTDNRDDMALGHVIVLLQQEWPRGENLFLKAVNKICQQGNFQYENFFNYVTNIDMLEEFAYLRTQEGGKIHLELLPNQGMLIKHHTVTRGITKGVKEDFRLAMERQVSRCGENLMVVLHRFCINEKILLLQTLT
Sequence of UniProt Q9H0C8 (Q9H0C8 whole entry, looked up): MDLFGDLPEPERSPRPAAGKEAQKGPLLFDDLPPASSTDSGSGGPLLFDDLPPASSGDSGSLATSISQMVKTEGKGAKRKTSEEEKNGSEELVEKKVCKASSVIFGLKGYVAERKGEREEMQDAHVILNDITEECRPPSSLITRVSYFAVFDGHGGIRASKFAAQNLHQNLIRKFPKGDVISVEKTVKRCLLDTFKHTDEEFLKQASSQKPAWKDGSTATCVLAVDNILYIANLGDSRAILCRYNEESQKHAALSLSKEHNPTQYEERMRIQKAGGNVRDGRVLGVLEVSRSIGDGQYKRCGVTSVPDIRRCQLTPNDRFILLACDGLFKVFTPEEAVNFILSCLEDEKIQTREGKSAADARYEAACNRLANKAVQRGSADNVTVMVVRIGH
Sequence of UniProt O00425 (O00425 whole entry, looked up): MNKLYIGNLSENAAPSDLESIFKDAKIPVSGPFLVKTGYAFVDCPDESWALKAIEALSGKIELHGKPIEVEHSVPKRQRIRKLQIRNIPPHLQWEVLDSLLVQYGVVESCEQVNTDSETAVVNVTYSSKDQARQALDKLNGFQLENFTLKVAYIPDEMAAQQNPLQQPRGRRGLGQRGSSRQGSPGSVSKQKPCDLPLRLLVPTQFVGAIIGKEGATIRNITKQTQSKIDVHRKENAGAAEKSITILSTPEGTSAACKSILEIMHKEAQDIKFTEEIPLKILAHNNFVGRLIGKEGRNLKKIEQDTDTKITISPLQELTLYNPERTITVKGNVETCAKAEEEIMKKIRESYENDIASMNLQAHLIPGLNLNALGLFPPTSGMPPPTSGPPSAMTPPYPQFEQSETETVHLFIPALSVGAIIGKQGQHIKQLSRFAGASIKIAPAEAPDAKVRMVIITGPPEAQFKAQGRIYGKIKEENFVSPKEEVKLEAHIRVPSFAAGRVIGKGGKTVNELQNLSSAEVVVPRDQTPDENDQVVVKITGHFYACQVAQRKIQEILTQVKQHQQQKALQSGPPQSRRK
Sequence of UniProt Q99729 (Q99729 whole entry, looked up): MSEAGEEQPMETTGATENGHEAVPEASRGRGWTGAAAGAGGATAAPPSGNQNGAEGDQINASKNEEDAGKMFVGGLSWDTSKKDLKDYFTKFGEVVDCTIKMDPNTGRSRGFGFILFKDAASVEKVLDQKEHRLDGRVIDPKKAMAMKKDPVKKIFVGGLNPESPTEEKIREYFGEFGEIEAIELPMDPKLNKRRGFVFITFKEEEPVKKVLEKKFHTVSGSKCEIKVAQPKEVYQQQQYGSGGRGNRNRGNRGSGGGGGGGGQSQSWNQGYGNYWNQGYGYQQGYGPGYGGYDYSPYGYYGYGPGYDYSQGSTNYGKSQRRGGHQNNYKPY
Sequence of UniProt P35914 (P35914 whole entry, looked up): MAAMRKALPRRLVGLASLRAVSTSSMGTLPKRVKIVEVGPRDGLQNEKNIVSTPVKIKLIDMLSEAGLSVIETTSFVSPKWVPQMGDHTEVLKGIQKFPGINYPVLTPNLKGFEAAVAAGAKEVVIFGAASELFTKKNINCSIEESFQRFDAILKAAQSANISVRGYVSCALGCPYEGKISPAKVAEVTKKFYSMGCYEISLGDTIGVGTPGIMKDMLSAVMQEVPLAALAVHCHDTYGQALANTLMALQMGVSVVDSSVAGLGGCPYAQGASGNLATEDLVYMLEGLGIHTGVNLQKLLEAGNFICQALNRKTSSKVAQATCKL
Sequence of UniProt Q01628 (Q01628 whole entry, looked up): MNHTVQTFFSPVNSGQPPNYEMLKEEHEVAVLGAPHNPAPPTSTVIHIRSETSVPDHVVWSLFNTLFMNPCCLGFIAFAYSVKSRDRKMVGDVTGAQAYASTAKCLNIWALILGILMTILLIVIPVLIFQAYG
Sequence of UniProt Q9H1B7 (Q9H1B7 whole entry, looked up): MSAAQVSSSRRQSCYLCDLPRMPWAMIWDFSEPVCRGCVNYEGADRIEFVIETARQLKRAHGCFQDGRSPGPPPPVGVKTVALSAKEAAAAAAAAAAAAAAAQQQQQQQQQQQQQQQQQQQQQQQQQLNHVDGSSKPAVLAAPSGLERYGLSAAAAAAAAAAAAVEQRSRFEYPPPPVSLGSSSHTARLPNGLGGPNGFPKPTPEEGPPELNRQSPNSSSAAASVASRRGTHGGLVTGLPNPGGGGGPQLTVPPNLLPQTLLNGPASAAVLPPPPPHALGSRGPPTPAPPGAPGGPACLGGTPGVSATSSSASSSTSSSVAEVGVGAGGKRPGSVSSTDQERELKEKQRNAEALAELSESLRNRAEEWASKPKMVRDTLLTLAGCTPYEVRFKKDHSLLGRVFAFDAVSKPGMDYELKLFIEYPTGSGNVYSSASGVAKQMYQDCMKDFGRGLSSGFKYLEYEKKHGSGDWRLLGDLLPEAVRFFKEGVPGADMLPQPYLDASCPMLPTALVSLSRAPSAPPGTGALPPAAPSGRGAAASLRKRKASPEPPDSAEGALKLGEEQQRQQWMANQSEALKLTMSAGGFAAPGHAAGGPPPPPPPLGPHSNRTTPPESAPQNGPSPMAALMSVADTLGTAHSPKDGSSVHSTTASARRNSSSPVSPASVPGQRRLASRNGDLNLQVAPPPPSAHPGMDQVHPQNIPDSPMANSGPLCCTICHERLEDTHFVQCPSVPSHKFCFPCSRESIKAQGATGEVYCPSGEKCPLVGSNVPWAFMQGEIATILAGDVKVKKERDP
Sequence of UniProt Q9H4A5 (Q9H4A5 whole entry, looked up): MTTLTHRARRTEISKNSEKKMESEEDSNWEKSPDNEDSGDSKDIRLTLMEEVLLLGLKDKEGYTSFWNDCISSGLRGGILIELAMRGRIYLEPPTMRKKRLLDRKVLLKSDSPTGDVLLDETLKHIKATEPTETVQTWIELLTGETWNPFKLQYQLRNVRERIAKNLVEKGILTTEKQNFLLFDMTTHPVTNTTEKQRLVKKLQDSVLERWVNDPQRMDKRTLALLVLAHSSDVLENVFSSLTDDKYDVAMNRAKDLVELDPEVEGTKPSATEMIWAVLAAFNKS

Target	log2 fold change [1]	log2 fold change [2]	log2 fold change [3]	log2 fold change [4]	log2 fold change [5]	log2 fold change [6]	log2 fold change [7]	log2 fold change [8]	log2 fold change [9]	log2 fold change [10]	log2 fold change [11]	log2 fold change [12]	log2 fold change [13]	log2 fold change [14]	log2 fold change [15]	log2 fold change [16]	log2 fold change [17]	log2 fold change [18]	log2 fold change [19]	log2 fold change [20]
GOLPH3L (UniProt Q9H4A5)	0.019	-0.048	-0.106	-0.028	-0.027	-0.05	-0.071	-0.009	-0.146	0.029	-0.045	0.033	0	-0.006	0.01	-0.026	0.018	0.094	0.013	-0.039
HMGCL (UniProt P35914)	-0.005	-0.029	0.012	0.033	0.002	-0.029	0.026	0.008	-0.016	-0.031	0.011	-0.041	0.029	0.023	0.02	-0.017	-0.013	0.018	-0.033	0.015
HECTD4 (UniProt J3KPF0)	-0.024	-0.043	-0.127	-0.005	-0.004	-0.024	0.01	-0.002	-0.083	0.101	0.014	-0.009	-0.077	-0.007	0.037	-0.145	0.016	0.02	0.011	0.017
ILRUN (UniProt Q9H6K1)	-0.045	-0.033	0.009	-0.025	0.016	0.012	0.013	-0.028	-0.023	-0.017	-0.12	-0.038	-0.003	-0.073	0.005	-0.047	-0.012	0.033	0.041	-0.038
ILKAP (UniProt Q9H0C8)	0.04	0.049	0.026	0.022	0.007	-0.052	0.031	0.029	0.001	-0.021	0.023	-0.01	0.025	-0.094	-0.009	0.011	-0.005	0.005	0.026	0.044
HDGFL2 isoform 2 (UniProt Q7Z4V5)	0.02	0.027	-0.028	-0.348 (active)	0.037	0.248 (active)	0.018	-0.003	0	0.167	-0.005	-0.005	0.014	-0.021	-0.023	-0.061	0.003	0.011	-0.001	-0.02
HNRNPH2 (UniProt P55795)	0.025	-0.004	-0.097	-0.048	-0.024	0.068	-0.032	0.062	0.018	0.008	-0.07	0.04	0.049	0.071	0.003	-0.147	-0.003	0.014	-0.037	-0.113
IFITM3 (UniProt Q01628)	-0.123	-0.067	-0.089	-0.103	-0.005	0.035	-0.153	-0.034	0.09	-0.022	0.068	0.055	0.049	-0.013	0.064	-0.069	-0.136	-0.044	-0.133	-0.051
GRB10 (UniProt Q13322)	-0.029	-0.034	-0.028	-0.125	0.029	0.016	-0.06	0.021	-0.049	0.099	0.053	-0.028	-0.003	0.026	0.04	-0.065	-0.058	0.008	-0.056	0.008
IARS2 (UniProt Q9NSE4)	-0.023	-0.013	-0.01	0.19	-0.007	-0.057	0.02	0.011	-0.002	-0.049	0.016	-0.007	-0.021	0.026	0	0.022	0.006	0.021	0.02	-0.004
KARS1 (UniProt Q15046)	-0.002	0	0.003	0.036	0.004	-0.082	0.025	0.007	-0.025	-0.026	-0.017	-0.01	-0.031	-0.029	0.02	0.034	0.02	0.004	0.013	0.02
IRF2BPL (UniProt Q9H1B7)	0.017	0.024	-0.006	-0.216	0.006	0.07	-0.005	-0.004	-0.015	0.075	0.001	0.005	-0.043	0.054	-0.059	0.032	-0.069	-0.01	0	0
INTS10 (UniProt Q9NVR2)	0.097	-0.093	-0.04	0.027	-0.09	-0.168	0.011	0.026	-0.052	0	-0.01	-0.025	-0.054	-0.024	0.109	-0.034	-0.021	0.011	0.039	0.028
HNRNPAB isoform 3 (UniProt Q99729)	0.007	0.01	0.04	-0.068	-0.009	0.019	-0.02	-0.058	-0.002	0.033	-0.012	0.026	0.022	0.024	-0.028	0.026	0.006	0	-0.005	0.012
IGF2BP3 (UniProt O00425)	0.013	-0.038	-0.031	-0.032	0.017	-0.04	0.001	-0.006	-0.045	0.053	-0.046	0.008	-0.035	0.006	0.063	-0.045	0.008	0.039	0.013	-0.027
GUSB (UniProt P08236)	-0.097	-0.012	-0.044	-0.547 (active)	0.017	0.228	0.02	0.037	-0.057	0.27	0.028	-0.067	0.007	-0.026	-0.002	-0.109	-0.066	-0.041	0.001	-0.01
